# Assay results published in PubChem BioAssay AID1159569 (Broad Institute, 2015).
# Potency and affinity values are given separately. Results filed as inconclusive are left out. Activity calls are given as the source filed them. No rule for the calls is given here.
# Experiment: toxicity to human HepG2 hepatoma cells – cell-based, plate reader, dry powder samples, cytotoxicity control, dose response (AID 1159569)
# Conditions: HepG2 cytotoxicity counterscreen; series mostly up to 50 µM; activity change, negative = cytotoxicity: at the top concentration
row,SMILES,"activity change, negative = cytotoxicity"
1,COc1ccc2c3c(n(C)c2c1)[C@@H](CO)N(C(=O)c1ccc(F)cc1)CC31CCN(C(=O)Nc2ccc(F)cc2)CC1,5.35% [at 16 µM] (inactive)
2,COc1ccc(NC(=O)N(C)C[C@@H]2Oc3c(NC(=O)c4nc5ccccc5s4)cccc3C(=O)N([C@@H](C)CO)C[C@H]2C)cc1,-23% (inactive)
3,OC[C@H]1[C@H](c2ccccc2)C2(CN(Cc3ccccc3F)C2)N1Cc1ccccc1F,-54.7% (inactive)
4,CCCC#Cc1ccc2c(c1)O[C@H](CN(C)C(=O)Nc1ccc(OC)cc1)[C@H](C)CN([C@H](C)CO)S2(=O)=O,-25.5% (inactive)
5,COc1ccc2c3c(n(C)c2c1)[C@@H](CO)N(C(=O)C1CCCC1)CC31CN(C(=O)Nc2cccc(F)c2)C1,-13.8% (inactive)
6,CC(C)(C)[S@](=O)N1Cc2cc(C(=O)N[C@@H]3CCN(Cc4ccccc4)C3)nc(-c3cccc(-c4cccnc4)c3)c2[C@@H]1CCO,4.18% [at 18 µM] (inactive)
7,COc1cccc(C#Cc2ccc([C@H]3[C@@H](CO)N(C(=O)c4ccccn4)[C@H]3C#N)cc2)c1,-1.52% (inactive)
8,Cc1nc(N2[C@H](CO)[C@H](c3ccccc3)[C@H]2CNCC2CCCC2)sc1C,-35.8% (inactive)
9,CCCC(=O)N1CC2(C1)CN(S(=O)(=O)c1ccc(C)cc1)[C@@H](CO)c1[nH]c3cc(OC)ccc3c12,-20.5% (inactive)
10,COc1ccc(NC(=O)N2CCCCN3[C@H](CO)[C@H](c4ccc(C#Cc5ccccn5)cc4)[C@@H]3C2)cc1,-9.61% (inactive)
11,CCC(=O)N1CCC2(CC1)CN(S(=O)(=O)c1ccccc1)[C@@H](CO)c1[nH]c3cc(OC)ccc3c12,-22.3% (inactive)
12,O=C(C1CCCC1)N1CC2(C1)[C@@H](c1ccccc1)[C@H](CO)N2Cc1ccc(Cl)cc1,-21.2% (inactive)
13,COc1ccc2c3c(n(C)c2c1)[C@@H](CO)N(C(=O)C1CC1)CC31CCN(C(=O)Nc2cccc(F)c2)CC1,-11.9% (inactive)
14,Cc1ccc(-c2ccccc2[C@H]2[C@@H](C#N)N(C(=O)c3cccc(F)c3)[C@H]2CO)cc1,-18.3% (inactive)
15,C[C@@H]1CN([C@@H](C)CO)C(=O)c2cccc(NC(=O)c3ccc(-c4nccs4)cc3)c2O[C@H]1CN(C)Cc1ccc(Cl)c(Cl)c1,-9.23% (inactive)
16,C[C@@H]1CN([C@@H](C)CO)C(=O)c2cccc(NC(=O)c3nc4ccccc4s3)c2O[C@H]1CN(C)C(=O)NC1CCCCC1,-13.8% (inactive)
17,OC[C@H]1[C@@H](c2ccc(-c3cccnc3)cc2)[C@@H]2CN(CC3CC3)CCCCN12,-6.11% (inactive)
18,COc1ccc2c3c(n(C)c2c1)[C@@H](CO)N(C(=O)c1ccccc1)CC31CCN(C(=O)c2ccccc2)CC1,-16.1% (inactive)
19,COc1ccccc1S(=O)(=O)N(C)C[C@@H]1OCc2ccccc2-c2c(n(C)c3ccccc23)C(=O)N([C@@H](C)CO)C[C@@H]1C,-23.5% (inactive)
